Screening data from PubChem BioAssay.
Shown are actives, neighbours in structure and some others; about 1.7% of the full set was active somewhere.
PTHR1 ag: qHTS for PTHR1 Agonists: Primary Screen; Parathyroid hormone/parathyroid hormone-related peptide receptor (Homo sapiens), Q03431; HEK293 GP2 PTHR1 cells, GloSensor cAMP luminescence, 1 h; Potency, µM (titrated, usually from 115 µM), inactives show at the highest dose activation, actives largely listed as activators; actives 0.075% (n = 410,000); AID 743266, 2014; further: nearly all actives have a fitted effect of over 55% in size
Target sequence (Q03431 whole entry, looked up): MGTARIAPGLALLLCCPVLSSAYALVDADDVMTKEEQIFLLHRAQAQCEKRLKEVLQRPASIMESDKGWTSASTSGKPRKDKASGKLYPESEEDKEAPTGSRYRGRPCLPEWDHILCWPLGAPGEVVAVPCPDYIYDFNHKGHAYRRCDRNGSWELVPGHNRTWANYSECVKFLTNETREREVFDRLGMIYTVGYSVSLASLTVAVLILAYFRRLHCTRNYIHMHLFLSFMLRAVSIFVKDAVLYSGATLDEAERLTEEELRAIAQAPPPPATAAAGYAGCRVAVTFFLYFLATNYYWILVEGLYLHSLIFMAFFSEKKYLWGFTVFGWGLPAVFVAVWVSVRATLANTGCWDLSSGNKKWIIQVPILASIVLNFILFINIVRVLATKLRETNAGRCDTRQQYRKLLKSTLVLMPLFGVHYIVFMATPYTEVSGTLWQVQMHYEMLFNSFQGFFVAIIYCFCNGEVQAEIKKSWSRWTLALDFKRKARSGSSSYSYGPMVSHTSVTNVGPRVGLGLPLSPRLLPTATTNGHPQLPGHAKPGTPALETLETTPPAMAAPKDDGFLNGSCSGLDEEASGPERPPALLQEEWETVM
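HEK-293-derived GP2 cells expressing PTHR1 and a GloSensor cAMP reporter, 3,000/well, plated overnight, given luciferin plus IBMX (each 0.5 mM as added) for 1 h at 37 °C, then compound for 1 h at 37 °C. Luminescence was read after 15 min at room temperature.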
GLP1R ag: qHTS of GLP-1 Receptor Agonists | Glucagon-like peptide 1 receptor (Homo sapiens), P43220 | HEK293 GLP-1R CRE-luciferase, luminescence, 4-6 h; cells express a hypersensitive GLP-1R form | Potency, µM (titrated, usually from 45.6 µM), inactives show at the top dose activation, most hits filed as activators | actives 0.007% (n = 380,000); further: % of control where 0% means no effect
HEK293 tox: qHTS of GLP-1 Receptor Inverse Agonists: Cytotox Screen; actives 0.13% (n = 410,000); HEK293 cAMP-luciferase reporter cells, luminescence, 24 h; Potency, µM (doses to about 38.3 µM), for inactives: at the highest dose activity change, negative = inhibition, hits mostly inhibitors;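 further: loss of luciferase light is scored as toxicity; on the % scale 0 is the no-effect control and ±100 the full control effect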
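Step one: seed cells (200 cells/uL, DMEM with 10% Nu serum, 1% pen-strep). Step two: 12-hour incubation at 37 deg C. Step three: pin 23 nL compound, incubate 24 hr. Step four: add luciferase reagent, read luminescence 12 min later.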
GLP1R inv ag: qHTS of GLP-1 Receptor Inverse Agonists (Inhibition Mode). HEK293 GLP-1R CRE-luciferase, luminescence, 24 h; GLP-1R form is constitutively active. Potency, µM (titrated, usually from 38.3 µM), inactives show at the highest dose activity change, negative = inhibition, most hits filed as inhibitors. actives 1.6% (n = 410,000); further: on the % scale 0 is the no-effect control and ±100 the full control effect; nearly all actives have a fitted effect of over 55% in size
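Inverse agonism was detected as reduced cAMP-driven luciferase luminescence after 24 h compound treatment. The cells were HEK293 clones expressing constitutively active human GLP-1R with the reporter. Reporter-only and GPR119 cell lines served as counterscreen controls.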
The depositor's hits bear a star; i = inactive; ? = inconclusive; · = no result given; [ ] = remark or other dose. The call rests on the fitted dose curve; in most records, active means well fitted curve in the direction sought with a large enough effect; inconclusive means small, poorly fitted or top-dose-only effect, or another doubt; inactive means no such curve, though single readings can be large; an effect the other way counts as inactive or inconclusive. Potency means the concentration at half of the fitted maximal effect.

SMILES	PTHR1 ag	GLP1R ag	HEK293 tox	GLP1R inv ag
CCCCC(=O)O[C@]1(C(=O)CO)CCC2C3CCC4=CC(=O)CCC4(C)C3C(O)CC21C (stereo partly specified)	·	-1%	·	·
N#CC1=C(SCC(=O)NC2CC2)NC(=O)C(C#N)C12CCCCC2 (stereo unspecified)	i	-1%	5%	2%
Cc1ccc(-c2cc(N)n(Cc3ccc(Cl)cc3)n2)cc1	-29%	0%	-16%	11µM*
Cc1cccc(-c2nc(SCCCOc3ccccc3Cl)n3[nH]c(=O)cc3n2)c1	i	·	1%	16%
COc1cccc(N2CCN(Cc3nnc(-c4ccc5c(c4)OCO5)o3)CC2)c1	4%	·	7%	3%
COc1cccc(CNCc2c(C(=O)O)c(C)n(Cc3ccc(F)cc3Cl)c2C)c1OC	i	·	-5%	-7%
S=C(Nc1ccc(Cl)cc1)NC1CCCCC1	-13%	12%	?	10µM*
COc1ccc(CCN2C(=O)CN(C3CCCCCC3)C(=O)C2c2ccc(OC(C)C)c(OC)c2)cc1OC (stereo unspecified)	i	·	5%	5%
Cc1ccc(NC(=O)Nc2nnc(N(C)C3CCCCC3)s2)c(Cl)c1	-17%	·	-14%	-15%
CCOc1ccc(NC(=O)CC2C(=O)N(c3ccccc3)C(=O)N2Cc2cccc(OC)c2)cc1 (stereo unspecified)	i	·	0%	3%
O=C(Cc1ccc(Br)cc1)Nc1cccc(S(=O)(=O)N2CCCCC2)c1	-51%	2%	-7%	10µM*
COc1cccc(Nc2nc(-c3cccs3)nc3ccccc23)c1	i	27%	-5%	11µM*
O=C(Cc1ccc(F)cc1)NCCc1csc(-c2ccc(C(F)(F)F)cc2)n1	-22%	11%	-15%	?
Cc1ccc(C)c(N2CCN(S(=O)(=O)c3ccc(-c4cnc(C5CC5)o4)cc3)CC2)c1	i	·	-19%	?
CCNC(=S)N/N=C(\C)c1ccc2c(c1)OCCO2	i	2%	?	?
CCCCNC(=O)CNC(=S)N(Cc1ccccc1)Cc1cccs1	-1%	11%	2%	5µM*
COC[C@@H](c1ccc(C(F)(F)F)cc1)N1CCN(C2(C)CCN(C(=O)c3c(C)ncnc3C)CC2)C[C@@H]1C	·	-4%	·	·
CC(C)CC(c1nnnn1Cc1ccco1)N1CCN(c2cccc(Cl)c2)CC1 (stereo unspecified)	-11%	1%	-1%	10µM*
CC(C)CCNC(=O)C(c1ccc(O)cc1)N(Cc1cccs1)C(=O)C1COc2ccccc2O1 (stereo unspecified)	-17%	-21%	?	11µM*
COc1cc(/C=C/c2nc(C#N)c(N3CCCCC3)o2)cc(OC)c1OC	-27%	·	14%	5%
CC(C)CN1CC(=O)N2C(c3ccccc3)c3[nH]c4ccccc4c3C[C@H]2C1=O (stereo partly specified)	i	3%	-11%	10µM*
Cc1c(C(=O)N2CCCC2)oc2c1-c1nn(CC(=O)NCc3ccccc3Br)cc1CC2	-33%	·	-1%	4%
Cc1ccc(NC(=O)CCC(=O)N2Cc3ccccc3Oc3ncccc32)cc1Cl	i	·	8%	-29%
CCc1nn(CC(=O)NCCc2ccc(Cl)cc2)c(=O)c2cc3ccccc3n12	-18%	·	2%	9%
COC(=O)CC1(C(=O)OC)Oc2ccc(Br)cc2C(=O)N1c1ccc(Br)cc1Cl (stereo unspecified)	-35%	14%	-41%	10µM*
SMILES	PTHR1 ag	GLP1R ag	HEK293 tox	GLP1R inv ag
O=C1CCCc2cc(S(=O)(=O)NCC3CCC(C(=O)NCc4ccc(F)cc4)CC3)ccc2N1 (stereo unspecified)	-13%	·	-12%	16%
COc1cc2ccccc2cc1C(=O)NC1CCC(C)CC1 (stereo unspecified)	-20%	?	-9%	10µM*
CCCOC(=O)c1ccc(OCC(O)CN2CCN(C(=O)c3ccccc3)CC2)cc1 (stereo unspecified)	-23%	-2%	-13%	-11%
OCC1(Cc2cccc(Cl)c2)CCCN(Cc2ccc3cc(F)ccc3n2)C1 (stereo unspecified)	-13%	19%	-4%	13µM*
NNC(=O)c1cccc(COc2ccc(Br)cc2)c1	-18%	-2%	-16%	5µM*
O=C(Cn1c2c(c(-c3ccccc3)cc1=O)CCCC2)N1CCCCCC1	-17%	3%	12%	13µM*
CC(C)n1cc(/C=C2\NC(=O)N(c3cccc(Cl)c3)C2=O)c2ccccc21	25%[57.5 µM]	-15%	-15%	4µM*
O=C(NC1CCCCC1)c1c[nH]c2ccc(S(=O)(=O)Nc3ccccc3F)cc2c1=O	-29%	·	-27%	?
CCOC(=O)c1c(C)n(-c2ccc(C)cc2)c2ccc(OCC(O)CN3CCN(C)CC3)cc12 (stereo unspecified)	-14%	17%	?	5µM*
Cc1ccc(S(=O)(=O)N2CCC(=O)N(C(COCc3ccc(Cl)cc3)Cc3ccccc3)CC2)cc1 (stereo unspecified)	i	8%	0%	11µM*
CN[C@H](CC(C)C)C(=O)N[C@H]1C(=O)N[C@@H](CC(N)=O)C(=O)N[C@H]2C(=O)N[C@H]3C(=O)N[C@H](C(=O)N[C@H](C(=O)O)c4cc(O)cc(O)c4-c4cc3ccc4O)[C@H](O)c3ccc(c(Cl)c3)Oc3cc2cc(c3O[C@@H]2OC(CO)[C@@H](O)[C@H](O)[C@H]2O[C@H]2C[C@](C)(N)[C@H](O)[C@H](C)O2)Oc2ccc(cc2Cl)[C@H]1O (stereo partly specified)	·	-4%	·	·
O=C1[C@H]2[C@@H](c3ccc(Cl)cc3)N3C(=O)N(c4cccc(Cl)c4)C(=O)[C@@]3(Cc3ccc(Cl)cc3)[C@H]2C(=O)N1C1CCCCC1	i	-6%	-16%	4µM*
Cc1ccc(C)c(Nc2nc3nonc3nc2Nc2cccc(C)c2C)c1	-83%	·	?	?
Cc1ccc(-n2cnc3scc(-c4cccs4)c3c2=O)cc1	i	1%	-6%	10µM*
O=C(NCc1ccccc1)c1cccc(COc2cccc(Cl)c2)c1	i	-2%	-12%	7.9µM*
O=C(COc1ccc(Cl)cc1)NCC(c1ccco1)S(=O)(=O)c1ccc(F)cc1 (stereo unspecified)	-45%	·	0%	-11%
O=C(COc1ccc(Cl)cc1Cl)NC(=O)NC1CCCC1	-21%	27%	-2%	?
COc1cc2c(cc1O)CC[C@@H]1[C@@H]2CC[C@]2(C)[C@@H](O)CC[C@@H]12	-19%	-1%	-28%	11µM*
O=C(NC(NC(=S)Nc1ccc(Cl)c(Cl)c1)C(Cl)(Cl)Cl)c1ccco1 (stereo unspecified)	i	-37%	?	3.5µM*
CC1CC(C)CN(C(=O)CNC(=O)c2sc3ccccc3c2Cl)C1 (stereo unspecified)	-66%	-9%	5%	3.2µM*
Cc1ccc(-n2c(=O)c3cccnc3n2CC(=O)NCc2ccc(Cl)cc2)cc1	i	-4%	1%	-5%
Cc1cccc(-n2ccnc2SCC(=O)N2CCCc3ccccc32)c1C	-25%	4%	-22%	11µM*
CCn1c2ccccc2c2cc(CNCc3ccc(OC)cc3OC)ccc21	-5%	1%	?	7.9µM*
CCN1C(=O)[C@H]2[C@@H](c3ccc(-c4cccc(Cl)c4)cc3)N[C@@](C)(C(=O)OC)[C@H]2C1=O	i	7%	3%	11µM*
C/C=C/c1ccc(OCCCNCC(C)O)c(OC)c1 (stereo unspecified)	-27%[57.5 µM]	0%	-12%	5.6µM*
